Data on nine compounds can be found in PubChem BioAssay (NCI).

Common to all, as to assay: NCI-60 one-dose screen, 48 h (100 = growth as untreated, 0 = no growth, -100 = all killed)
For experiment [1], the system named is DU-145 prostate. The note with it: 10 µM unless noted.
Experiment [2] relates to K-562 leukemia. The note with it: 10 µM unless noted.
In experiment [3] the test system is MALME-3M melanoma. To be noted: 10 µM unless noted.
Experiment [4] relates to MDA-MB-231 breast. The note with it: 10 µM unless noted.
Experiment [5] deals with SF-268 CNS. To be noted: 10 µM unless noted.
The subject of experiment [6] is SF-295 CNS. The note with it: 10 µM unless noted.
Experiment [7] concerns SF-539 CNS. To be noted: 10 µM unless noted.
Experiment [8] relates to UACC-257 melanoma. To be noted: 10 µM unless noted.
The test system of experiment [9] is M14 melanoma. The note with it: 10 µM unless noted.
The subject of experiment [10] is HCT-15 colon. The note with it: 10 µM unless noted.
In experiment [11] the test system is HT29 colon. The note with it: 10 µM unless noted.
For experiment [12], the system named is SNB-75 CNS. The note with it: 10 µM unless noted.
In experiment [13] the test system is SNB-19 CNS. The note with it: 10 µM unless noted.
Experiment [14] has as its system U251 CNS. To be noted: 10 µM unless noted.
The test system of experiment [15] is PC-3 prostate. To be noted: 10 µM unless noted.
The test system of experiment [16] is UACC-62 melanoma. To be noted: 10 µM unless noted.
The subject of experiment [17] is LOX IMVI melanoma. To be noted: 10 µM.
Experiment [18] concerns SK-MEL-28 melanoma. To be noted: 10 µM unless noted.
The subject of experiment [19] is SK-MEL-5 melanoma. To be noted: 10 µM unless noted.
The test system of experiment [20] is RXF 393 renal. The note with it: 10 µM unless noted.

Each structure is given as a SMILES string. The panel holds about 83,000 compounds, 20% with a hit somewhere; the sample as a whole holds those more often.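 Growth was measured after 48 h exposure to one concentration of compound in 96-well plates. Values under 10 count as active.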 Values without a mark were called inactive. Active and inactive are the calls of the source.

On to `Cc1nc([N+](=O)[O-])c(Sc2nncc(-c3ccccc3)n2)n1C`, for which the growth in experiment [1] is 67.3%; in [2], 89.7%; in [3], -7.36% (active); in experiment [4], 92.6%; in [5], 93.5%; in [6], 144%. Further, the growth in experiment [7] is 106%; in experiment [8], 29.8%; in [9] it was 88.2%; in experiment [10] it was 68%; in experiment [11], 84.5%; in experiment [12], 76.6%. Moreover, the growth was 116% in experiment [13]; 79.4% in experiment [14]; 98.1% in experiment [15]; 82.2% in experiment [16]; 82.2% in [17]; 89.1% in [18].

Turning to `CCCCCCCCCCCC[n+]1ccccc1` (tested in a mixture with another compound), the growth is 11.7% in [1]; -33.3% (active) in experiment [2]; -38.3% (active) in experiment [3]; -30.4% (active) in experiment [4]; -8.98% (active) in [5]; -35.1% (active) in experiment [6]. In addition, the growth in experiment [7] was -10.5% (active); in experiment [8] it was -52.3% (active); in experiment [9], -56.6% (active); in experiment [10] it was 38.5%; in experiment [11], -30.1% (active); in [12], -45.9% (active). The growth in experiment [13] was -10.2% (active); in experiment [14] it was -24.1% (active); in [15] it was -61.8% (active); in experiment [19], -98.5% (active); in experiment [16], -62.3% (active); in experiment [17], -58.3% (active). The growth in experiment [18] is -19.1% (active).

In the case of `CCCCCCCCC(=O)OCCCC(CCC(CCC1CCCO1)OC(=O)CCCCCCCC)OC(=O)CCCCCCCC` (configuration not stated), the growth in experiment [1] was 106%; in [2], 115%; in experiment [3], 109%; in experiment [20] it was 107%; in experiment [5], 95.7%; in [6] it was 94.4%. Further, the growth in experiment [7] was 97.3%; in experiment [8] it was 99.9%; in [9], 111%; in [10], 103%; in [11] it was 93%; in experiment [12], 93.8%. For the same compound, the growth was 85.1% in experiment [15], 102% in [19], 88.2% in [16] and 98.6% in experiment [17].

In the case of `Cc1cc2nc(CC(=O)c3ccncc3)c(=O)[nH]c2cc1C`, the growth in experiment [1] was 100%; in [2] it was 91.1%; in experiment [3], 109%; in [20] it was 96.4%; in experiment [5], 94.2%; in experiment [6], 92%. Also, the growth in experiment [7] is 60.8%; in experiment [8] it was 107%; in experiment [9], 106%; in [10] it was 94.6%; in experiment [11], 105%; in experiment [12] it was 86.2%. The growth in experiment [14] is 77.2%; in experiment [15] it was 95.6%; in experiment [19] it was 98.1%; in [16], 88.9%; in experiment [17], 106%; in [18], 109%.

As to `OC(CSc1ccccc1)CN1CCN(c2ccc(Cl)cc2)CC1` (configuration not stated), the growth in [1] was 110%; in experiment [2], 78.3%; in experiment [4], 94.7%; in experiment [20], 95.7%; in experiment [5], 103%; in experiment [6] it was 94.3%. Further, the growth in [7] is 96.8%; in [8], 101%; in experiment [9], 100%; in [10], 96.1%; in experiment [11] it was 101%; in experiment [12], 91.3%. In addition, the growth in [13] was 94.7%; in experiment [14], 95.2%; in experiment [15], 94.3%; in experiment [19], 89.2%; in experiment [16] it was 82.2%; in [17], 93%. Moreover, the growth in [18] was 110%.

On to `Nc1nc2ncc(CNc3ccc(C(=O)NC(CCC(=O)NC(CCC(=O)NC(CCC(=O)NC(CCC(=O)NC(CCC(=O)O)C(=O)O)C(=O)O)C(=O)O)C(=O)O)C(=O)O)cc3)nc2c(=O)[nH]1` (configuration not stated), for which the growth in experiment [1] was 108%; in [2], 97.4%; in [3] it was 90.3%; in experiment [20], 112%; in [5], 105%; in [6], 106%. In addition, the growth in [7] is 99.8%; in [8], 105%; in experiment [10], 103%; in experiment [11], 107%; in experiment [12], 107%; in experiment [14] it was 110%. The growth was 100% in experiment [15], 94.5% in experiment [16], 100% in experiment [17] and 110% in experiment [18].

On to `CCCCCCCCCCCCCCCCCC[S+](C)CC` (configuration not stated), for which the growth is 64.3% in experiment [1]; 47.9% in experiment [2]; -2.38% (active) in experiment [4]; -81% (active) in experiment [20]; 30.6% in [5]; 68.8% in experiment [6]. For the same compound, the growth in experiment [7] was 31%; in experiment [8], 45.8%; in experiment [9], 4.94% (active); in experiment [10], 38.8%; in experiment [11] it was 4.75% (active); in experiment [12], -25.1% (active). In addition, the growth is 8.74% (active) in [13]; -57.5% (active) in experiment [14]; 36.3% in [15]; -99.1% (active) in experiment [19]; 19.3% in [16]; -51.6% (active) in experiment [17]. The growth in experiment [18] is 48.6%.

For `O=C(Cc1nc2cc(Cl)c(Cl)cc2nc1CC(=O)c1ccccc1)c1ccccc1`, the growth is 82.5% in [1]; 47.4% in experiment [2]; 67.5% in experiment [3]; 81.1% in [20]; 79.2% in experiment [5]; 69.5% in experiment [6]. Besides, the growth is 62.1% in [7]; 93.6% in experiment [8]; 75.2% in [9]; 69.6% in experiment [10]; 65.3% in experiment [11]; 70.4% in experiment [12]. In addition, the growth in experiment [14] is 86.6%; in [15], 59.4%; in experiment [19], 90.3%; in experiment [16] it was 56.9%; in [17], 62.2%; in [18] it was 91.1%.

Consider `COC(=O)[C@]1(C)CCC[C@]2(C)c3ccc(C(C)C)cc3C(=O)[C@@H](Br)[C@@H]12`, for which the growth was 102% in [1]; 72.4% in experiment [2]; 82.9% in experiment [4]; 74.2% in [20]; 102% in experiment [5]; 91.4% in experiment [6]. The growth in experiment [7] is 98.2%; in experiment [8], 92.5%; in experiment [9] it was 90.6%; in experiment [10] it was 69.6%; in experiment [11] it was 76.2%; in [12], 80.4%. Further, the growth in experiment [13] was 98.3%; in experiment [14] it was 91.1%; in [15] it was 86.8%; in experiment [19], 90.4%; in experiment [16], 90.6%; in [17], 79.7%. In addition, the growth in experiment [18] is 100%.
